In the library only some 3.8% were active in any assay of this set; here they are far more common.
ERb SRC1 inh = blocks coactivator binding to human estrogen receptor beta. Q92731. TR-FRET ER-beta LBD / SRC1-Cy5 peptide binding; receptor agonist-loaded with 1 µM estradiol. inhibition, % at 25.6 µM. 1.3% of 86,000 active. AID 633;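 active = compounds whose percent inhibition of the receptor-coactivator binding signal exceeds about 50% in the single-dose screen, limit read from the data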;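 also: 0% = receptor plus peptide wells without compound and 100% = peptide-only wells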
Calb biofilm kill = kills Candida albicans biofilms. C. albicans biofilm + clotrimazole, Alamar Blue. inhibition, % at 6 µM. 0.14% of 85,000 active;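 active = inhibition above 20%; inactive = inhibition below 20%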;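 also: preformed 24 hr biofilms exposed to compound for 48 hr; 0% = biofilm without compound and 100% = blank killed by clotrimazole plus chlorhexidine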
Smad3 inh = blocks human Smad3 binding to FoxH1 peptide; P84022; TR-FRET Smad3/Dy647-FoxH1 peptide binding, europium anti-His; inhibition, % at 25 µM; 0.29% of 88,000 active; AID 630;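 active = compounds that reduce the energy-transfer binding signal between the protein and its labelled peptide by more than half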;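 also: 0% = Smad3 plus labelled peptide maximal FRET and 100% = peptide-only background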
ERa coact inh = blocks coactivator binding to human estrogen receptor alpha. P03372. TR-FRET ER-alpha LBD / SRC-1 peptide, estradiol-bound. inhibition, % at 25.6 µM. 1.7% of 86,000 active. AID 629; in the data active = inhibition above about 50%;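 also: 0% = receptor plus peptide control and 100% = peptide only without receptor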
Target sequence (P03372 whole entry, looked up, the tested form may be a part): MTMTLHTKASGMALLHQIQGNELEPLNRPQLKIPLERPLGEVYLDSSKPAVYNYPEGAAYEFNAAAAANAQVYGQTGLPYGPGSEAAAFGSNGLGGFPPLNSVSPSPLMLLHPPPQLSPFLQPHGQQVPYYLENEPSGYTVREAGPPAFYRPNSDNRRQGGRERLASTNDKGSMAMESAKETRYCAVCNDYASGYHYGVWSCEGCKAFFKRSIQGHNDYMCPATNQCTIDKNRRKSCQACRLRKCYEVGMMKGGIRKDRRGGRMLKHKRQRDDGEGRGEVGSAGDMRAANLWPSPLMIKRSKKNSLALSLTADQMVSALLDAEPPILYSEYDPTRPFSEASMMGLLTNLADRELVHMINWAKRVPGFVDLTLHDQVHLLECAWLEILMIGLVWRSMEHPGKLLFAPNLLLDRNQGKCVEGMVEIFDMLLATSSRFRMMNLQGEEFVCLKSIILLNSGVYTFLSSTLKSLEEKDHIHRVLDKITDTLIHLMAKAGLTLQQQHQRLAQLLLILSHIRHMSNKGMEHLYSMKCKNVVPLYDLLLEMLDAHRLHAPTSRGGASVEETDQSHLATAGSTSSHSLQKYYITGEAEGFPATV
ERa SRC1 pot = ER-alpha (human) coactivator binding potentiation. P03372. 1.3% of 86,000 active. AID 639. coactivator binding (% of control), % at 25.6 µM. TR-FRET ERalpha-LBD/SRC-Cy5 coactivator binding, 2 h; 100 = basal binding, no effect; in the data active = activity above about 200%;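 also: binding measured in presence of low estradiol as agonist stimulus; 0% = peptide alone without receptor and 100% = receptor with peptide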
MT1-MMP txn act = activates MT1-MMP transcription; 0.16% of 86,000 active; activation factor at 10 µM; HT1080 MT1-MMP promoter luciferase reporter, luminescence, overnight; active compounds read high;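 active = activation factor of at least 2 for MT1-MMP transcription at 10 µM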
Starred values were filed as active, the others as inactive; x = no result shown; [ ] = another dose, or the depositor's remark.

SMILES	ERb SRC1 inh	Calb biofilm kill	Smad3 inh	ERa coact inh	ERa SRC1 pot	MT1-MMP txn act
Oc1ccc2ccccc2c1Cc1c(O)ccc2ccccc12	x	x	7	x	x	x
Cc1cc2cc(CN3C(=O)c4ccccc4C3=O)ccc2n1C	9	-1	27	-3	300*[fluorescence artefact?]	1.1
C#CC[N+]1(CC#Cc2ccc(C#CC[N+]3(CC#C)CCOCC3)cc2)CCOCC1	60*[fluorescence artefact?]	-4	3	45	81	x
CN1CCC(n2[nH]c(-c3ccccc3)c(Cc3ccccc3)c2=O)CC1	x	x	30	x	x	x
Nc1ccc(-c2ccc(Nc3cc(S(=O)(=O)O)c(N)c4c3C(=O)c3ccccc3C4=O)cc2)c(S(=O)(=O)O)c1	x	x	94*	x	x	x
CCOc1cc(N2CCOCC2)c(OCC)cc1NC(=O)COC(=O)c1cc(C)oc1C	17	-3	4	15	115	1.1
CCC1=C2CC[C@H]3C(=O)N(CC(=O)OC)C(=O)[C@H]3[C@H]2[C@@]2(Cc3ccccc3)C(=NCCc3c[nH]c4ccccc34)OC(=O)N2C1=O	x	x	x	x	x	1.2
CN(C)S(=O)(=O)N(CC(=O)N(Cc1ccccc1)Cc1ccccc1)c1ccccc1	37	6	-1	55*	111	1.2
C[C@H](CC(=O)O)C(C(=O)O)C(=O)O	x	x	-3	x	x	x
Cc1oc2nc(SCC(=O)NCCCO)nc(N)c2c1C	64*	4	-4	-8	101	0.9
Nc1ccc(S(=O)(=O)NCCS(=O)(=O)O)cc1	x	x	2	x	x	x
COc1ccc(-n2c(SCC(=O)c3c(N)n(C)c(=O)n(C)c3=O)nc3ccccc32)cc1	15	5	10	11	73	1.1
COc1ccc(NS(=O)(=O)c2ccc3oc(SC4CCOC4=O)nc3c2)cc1 (configuration not stated)	-3	-4	-22	0	85	0.9
Cc1c(N2C(=O)c3ccc4c5c(ccc(c35)C2=O)CC4)c(=O)n(-c2ccccc2)n1C	92*[fluorescence artefact?]	8	43	95*[fluorescence artefact?]	-1	1
CCCn1c(=NC(C)=O)c(C#N)cc2c(=O)n3cccc(C)c3nc21	47	7	20	54*[fluorescence artefact?]	59	1.1
COc1cc(NC(=O)COc2ccc(-n3cnnn3)cc2)c(OC)cc1Cl	67*[fluorescence artefact?]	4	23	77*	44	1
Cn1c(=O)oc2cc(S(=O)(=O)Nc3ccc4c(c3)OCO4)ccc21	45	-4	10	57*[fluorescence artefact?]	51	1.1
Cc1cccc(C(=O)Nc2cccc(C(=O)N3CCOCC3)c2)c1	3	3	7	7	239*	1.3
C/C(=N\Nc1nc(C)cc(=O)[nH]1)C(=O)O	x	x	-10	x	x	x
N=C1[C@H](O)[C@]2(I)c3ccccc3N3C(=N)[C@H](O)[C@@H]4c5ccccc5N1[C@@H]4[C@@H]32	x	x	57*	x	x	x
Cc1ccc2nc(N3CCN(C)CC3)c(C#N)cc2c1	-10	2	3	0	98	1.2
Clc1ccc(-c2nnc3sc(Cc4cccs4)nn23)cc1	33	5	6	35	83	1.2
COc1ccc2cc3cc(C(=O)Nc4ccc5c(c4)OCO5)oc3nc2c1	39	8	-17	23	159	1.1
O=C(Nc1cnn(Cc2ccc(Cl)cc2Cl)c1)c1noc2c1CCCC2	-7	8	8	11	106	1.2
CCCCOc1ccc(OCCCN2CCOCC2)cc1	-5	11	-3	0	118	1.3
SMILES	ERb SRC1 inh	Calb biofilm kill	Smad3 inh	ERa coact inh	ERa SRC1 pot	MT1-MMP txn act
Cc1ccc(-c2c3c(nc4sc(C(N)=O)c(N)c24)CCC3)cc1	-11	1	2	5	75	1.7
CCN1CCc2c(C#N)c(NCc3ccccc3)nc(N(CC)CC)c2C1	0	6	-5	5	675*[fluorescence artefact?]	1
N#CC(c1nc2ccccc2nc1N1CCCCC1)S(=O)(=O)c1ccc(Cl)cc1 (configuration not stated)	43	2	2	18	231*[fluorescence artefact?]	1.1
O=C(O)CC12C[C@@H]3C[C@@H](CC(O)(C3)C1)C2	x	x	2	x	x	x
O=S(=O)(c1ccc(Oc2ccc(-c3nnco3)cc2)nc1)N1CCC(Cc2ccccc2)CC1	31	-4	20	75*[fluorescence artefact?]	99	1
c1ccc2c(c1)oc1c(NCc3ccc4c(c3)OCO4)ncnc12	-5	5	12	-3	378*[fluorescence artefact?]	1.1
O=C(Nc1ccc([N+](=O)[O-])cc1)/C(=C/c1cccc([N+](=O)[O-])c1)NC(=O)C1CCCCC1	31	13	-75	3	88	1.1
COc1ccc(C2=Nn3c(nnc3-c3cccnc3)SC2)cc1	58*[fluorescence artefact?]	11	7	-10	99	1
CCN1C(=O)c2ccc(C(=O)Nc3nccs3)cc2C1=O	-2	6	7	11	109	1.2
Nc1nc(N)nc(CC(=O)O)n1	x	x	1	x	x	x
CCOc1ccc(S(=O)(=O)NCc2ccco2)c2ccccc12	11	4	0	13	71	1.3
O=C(O)CC1(C(=O)O)CCCCC1	x	x	-10	x	x	x
COc1cccc2c1[C@H](CO)N1[C@H](C#N)[C@H]3C[C@@H](C(=O)O)[C@@H]([C@@H]1C2)N3C	x	x	14	x	x	x
CCOC(=O)c1c(C)oc2c1c(C(c1cccnc1)N1CCN(C)CC1)c(O)c1ccccc12 (configuration not stated)	64*[fluorescence artefact?]	7	8	77*[fluorescence artefact?]	51	1.7
Cc1noc(NS(=O)(=O)c2ccc(NC(=O)CSc3nc4c(cc3C#N)CCCCC4)cc2)c1C	-4	-2	19	-8	96	1.2
O=C(Nc1ccc2c(c1)nc1n2CCN(C2CCCCC2)C1)c1ccco1	53*	10	6	61*	43	1.3
COC(=O)c1ccc(C(NC(=O)OCc2ccccc2)/C(=C/[C@@H](C)C(=O)NCc2cc(F)cc(F)c2)c2cccnc2)cc1 (some centres not stated)	x	x	x	x	x	1.3
CCCn1c(C)nc2c(c1=O)c1nc3ccccc3nc1n2CCC1=CCCCC1	22	3	9	31	170	1.1
Cc1noc(C)c1CSCC(=O)OCC(=O)Nc1sccc1C#N	54*	4	11	55*[fluorescence artefact?]	54	1.1
c1c[nH]c(CN2CCN(Cc3ncc[nH]3)CC2)n1	x	x	22	x	x	x
CC(C)CNC(=O)c1cccc(NC(=O)c2ccc(NC(=O)c3ccco3)cc2)c1	21	6	-20	38	230*[fluorescence artefact?]	0.9
CC(C)[C@](N)(C(=O)O)c1ccccc1	x	x	-5	x	x	x
CC1CCCN(C(=O)COC(=O)c2n[nH]c3ccccc23)C1 (configuration not stated)	-7	9	4	57*	114	1.5
CN1C(=O)c2c(sc3c2CCCC3)NC1c1ccccc1O (configuration not stated)	78*[fluorescence artefact?]	9	-10	19	61	1.4
COc1ccc(C(=O)CSc2nnc(-c3ccc(C)cc3)o2)cc1	24	6	12	51*[fluorescence artefact?]	99	1.1
COc1cccc2c1C(=O)c1c(O)c3c(c(O)c1C2=O)C[C@](O)(C(=O)CO)C[C@@H]3O[C@@H]1C[C@H](N)[C@@H](O)[C@H](C)O1	x	x	9	x	x	x
COC(=O)[C@@]1(Cc2ccc(OC)cc2)[C@H]2c3cc(C(=O)N(C)C)n(Cc4ccc(OC)c(OC)c4)c3C[C@H]2CN1C(=O)c1ccccc1	x	x	x	x	x	1.2

Screening data as filed in PubChem BioAssay.
